# Results taken from article PMC5892938, “SARNAclust: Semi-automatic detection of RNA protein binding motifs from immunoprecipitation data”.
# Over roughly 11,000 sequences, “log2 fold change” has its median near 0.00022; the highest 2% begin near 0.34. The list shows a part of the results.
# Molecular target: GST-SBP-SLBP (stem-loop binding protein) (Homo sapiens, UniProt Q14493 1-270)
# Experiment: targeted RNA Bind-n-Seq; RBNS binding buffer: 25 mM Tris pH 7.5, 150 mM KCl, 3 mM MgCl2, 0.1% Tween, 0.5 mg/mL BSA, 1 mM DTT; 27 nM protein, 750 pM RNA pool; temperature not stated; high values mean tight binding
# Settings: protein: recombinant; tags: N-terminal GST and SBP (pGEX6P1-SBP); structured_RNA
# Outline: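 The GST-SBP-tagged protein was expressed in Rosetta(DE3) pLysS E. coli, glutathione-purified and incubated at 27 nM with 750 pM of a designed, T7-transcribed RNA oligo pool in RBNS binding buffer. Bound RNA was reverse transcribed with a 10-nucleotide barcoded primer, PCR-amplified and sequenced on a MiSeq with 200-cycle paired-end reads. Reads were joined with FLASH, aligned with HISAT2 and collapsed by barcode. The binding signal is the DEseq log2 fold change of read counts per sequence.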
row,Sequence,binding signal [log2 fold change]
1,GGUCACGUCUCAAUCAACUCUCAAGAGGGGGGGAAAACCCCUUUGCCCUCCAAAUCAACAGCUCGCAGUCAAG,0.327 ± 0.445
2,GGUCACGUCUCAAUCAACUCCAAAGAGGGGGGGAAAACCCCUUUGCCCUCGAAAUCAACAGCUCGCAGUCAAG,0.347 ± 0.378
3,GGUCACGUCUCAAUCAACUCCAAAGAGGGGGGGAAAACCCCUUUGCCCUCCAAUUCAACAGCUCGCAGUCAAG,0.304 ± 0.412
4,GGUCACGUCUCAAUCAACUCCAAAGAGGGGGGGAAAACCCCUUUGCCCUCAUUCUCAACAGCUCGCAGUCAAG,0.342 ± 0.438
5,GGUCACGUCUCAAUCAACUCCAAAGAGGGGGGGAAAACCCCUUUGCCCUCAAUAUCAACAGCUCGCAGUCAAG,0.359 ± 0.439
6,GGUCACGUCUCAAUCAACUCACAAGAGGGGGGGAAAACCCCUUUGCCCUCAUCCUCAACAGCUCGCAGUCAAG,0.34 ± 0.422
7,GGUCACGUCUCAAUCAACUCUCUCGAGGGGGGGAAAACCCCUUUGCCCUCAAAAUCAACAGCUCGCAGUCAAG,0.354 ± 0.38
8,GGUCACGUCUCAAUCAACUCUCUAGAGGGGGGGAAAACCCCUUUGCCCUCGAAAUCAACAGCUCGCAGUCAAG,0.342 ± 0.443
9,GGUCACGUCUCAAUCAACUCUCUAGAGGGGGGGAAAACCCCUUUGCCCUCGUCAUCAACAGCUCGCAGUCAAG,0.374 ± 0.381
10,GGUCACGUCUCAAUCAACUCUCUCGAGGGGGGGAAAACCCCUUUGCCCUCAACAUCAACAGCUCGCAGUCAAG,0.307 ± 0.399
11,GGUCACGUCUCAAUCAACUCUCUAGAGGGGGGGAAAACCCCUUUGCCCUCAUCCUCAACAGCUCGCAGUCAAG,0.441 ± 0.424
12,GGUCACGUCUCAAUCAACUCUCUAGAGGGGGGGAAAACCCCUUUGCCCUCCGUUUCAACAGCUCGCAGUCAAG,0.354 ± 0.438
13,GGUCACGUCUCAAUCAACUCAUUCGAGGGGGGGAAAACCCCUUUGCCCUCAUCAUCAACAGCUCGCAGUCAAG,0.363 ± 0.407
14,GGUCACGUCUCAAUCAACUCCUAAGAGGGGGGGAAAACCCCUUUACCCUCAAUCUCAACAGCUCGCAGUCAAG,0.429 ± 0.444
15,GGUCACGUCUCAAUCAACUCCUAAGAGGGGGGGAAAACCCCUUUACCCUCACUAUCAACAGCUCGCAGUCAAG,0.433 ± 0.43
16,GGUCACGUCUCAAUCAACUCCUAAGAGGGGGGGAAAACCCCUUUACCCUCCGCAUCAACAGCUCGCAGUCAAG,0.313 ± 0.425
17,GGUCACGUCUCAAUCAACUCCUAAGAGGGGGGGAAAACCCCUUUACCCUCGUCCUCAACAGCUCGCAGUCAAG,0.382 ± 0.439
18,GGUCACGUCUCAAUCAACUCUUUAGAGGGGGGGAAAACCCCUUUGCCCUCGAAUUCAACAGCUCGCAGUCAAG,0.388 ± 0.441

row,Sequence,binding signal [log2 fold change]
1,GGUCACGUCUCAAUCAACUCCUUAGAGGGGGGGAAAACCCCUUUGCCCUCGAAUUCAACAGCUCGCAGUCAAG,0.379 ± 0.448
2,GGUCACGUCUCAAUCAACUCUAUAGAGGGGGGGAAAACCCCUUUGCCCUCGAAUUCAACAGCUCGCAGUCAAG,0.377 ± 0.432
3,GGUCACGUCUCAAUCAACUCUUUAGAGGGGGGGAAAACCCCUUUGCCCUCAACUUCAACAGCUCGCAGUCAAG,0.318 ± 0.415
4,GGUCACGUCUCAAUCAACUCUCACGAGGGGGGGAAAACCCCUUUGCCCUCAAUUUCAACAGCUCGCAGUCAAG,0.305 ± 0.454
5,GGUCACGUCUCAAUCAACUCAAAAGAGGGGGGGAAAACCCCUUUGCCCUCACAAUCAACAGCUCGCAGUCAAG,0.31 ± 0.383
6,GGUCACGUCUCAAUCAACUCAAAAGAGGGGGGGAAAACCCCUUUGCCCUCACUUUCAACAGCUCGCAGUCAAG,0.573 ± 0.412
7,GGUCACGUCUCAAUCAACUCUCACGAGGGGGGGAAAACCCCUUUGCCCUCACUUUCAACAGCUCGCAGUCAAG,0.351 ± 0.41
8,GGUCACGUCUCAAUCAACUCUCAAGAGGGGGGGAAAACCCCUUUGCCCUCGUAAUCAACAGCUCGCAGUCAAG,0.452 ± 0.411
9,GGUCACGUCUCAAUCAACUCAUAAGAGGGGGGGAAAACCCCUUUGCCCUCAAUCUCAACAGCUCGCAGUCAAG,0.373 ± 0.408
10,GGUCACGUCUCAAUCAACUCACACGAGGGGGGGAAAACCCCUUUGCCCUCAACAUCAACAGCUCGCAGUCAAG,0.529 ± 0.425
11,GGUCACGUCUCAAUCAACUCUCAAGAGGGGGGGAAAACCCCUUUGCCCUCACUUUCAACAGCUCGCAGUCAAG,0.453 ± 0.436
12,GGUCACGUCUCAAUCAACUCUCAAGAGGGGGGGAAAACCCCUUUGCCCUCCAUGUCAACAGCUCGCAGUCAAG,0.411 ± 0.415
13,GGUCACGUCUCAAUCAACUCUCAAGAGGGGGGGAAAACCCCUUUGCCCUCAACAUCAACAGCUCGCAGUCAAG,0.531 ± 0.415
14,GGUCACGUCUCAAUCAACUCCUAAGAGGGGGGGAAAACCCCUUUGCCCUCACUUUCAACAGCUCGCAGUCAAG,0.38 ± 0.429
15,GGUCACGUCUCAAUCAACUCCUAAGAGGGGGGGAAAACCCCUUUGCCCUCACCGUCAACAGCUCGCAGUCAAG,0.325 ± 0.438
16,GGUCACGUCUCAAUCAACUCAAUCGAGGGGGGGAAAACCCCUUUGCCCUCACUUUCAACAGCUCGCAGUCAAG,0.594 ± 0.435
17,GGUCACGUCUCAAUCAACUCUAAAGAGGGGGGGAAAACCCCUUUGCCCUCACUUUCAACAGCUCGCAGUCAAG,0.415 ± 0.443
18,GGUCACGUCUCAAUCAACUCCUAAGAGGGGGGGAAAACCCCUUUGCCCUCAUUCUCAACAGCUCGCAGUCAAG,0.335 ± 0.447
